The values that follow come from PubChem BioAssay (NCI).

The structures appear in SMILES notation. About 83,000 compounds went through this panel and 20% of them were active in at least one assay; those are over-represented in the sample as a whole.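 Cell lines were cultured in 96-well plates, exposed to a single compound concentration, and assessed for percent growth 48 hours later.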 Unmarked numbers belong to inactive results. The source made the active and inactive calls. Rule for the calls: active = growth percent below 10; inactive = the rest.

This test deals with MOLT-4 leukemia. The experiment in a line: NCI-60 one-dose screen, 48 h (100 = growth as untreated, 0 = no growth, -100 = all killed). Conditions: 10 µM unless noted.
For the compound `CN1CCN(Cc2ccc(NC(=O)c3cncc(C#Cc4cnc5ccc(NCCO)nn45)c3)cc2C(F)(F)F)CC1`, the growth was 3.21% (active).

On to `C#CCOc1cccc(/C(N)=N/C(N)=N/c2nc3ccccc3s2)c1`, for which the growth was 71.8%.

Turning to `NC(N)=NS(=O)(=O)c1ccc(N=Nc2c(N)nn(-c3ccc([N+](=O)[O-])cc3[N+](=O)[O-])c2N)cc1`, the growth is 99.4%.

As for `N#Cc1c(-c2cccs2)cc(-c2cnccn2)nc1SCC(=O)N/N=C/c1cccs1`, the growth is 85.2%.

With `COc1cc(C(=O)c2cc(C(C)=O)c3ccc(C)cn23)cc(OC)c1OC`, the growth is 28.5%.

For `Brc1ccc(-c2cc(-c3ccc4c(c3)OCCO4)n[nH]2)s1`, the growth was 19.3%.
